Results filed as inconclusive are left out. The source made the active and inactive calls. Cut-off not given; nearly all actives show AC50 up to about 26 µM.

The term AC50 denotes the concentration at which the activity in the assay is half-maximal.

The nature of this assay: viability loss in pontine glioma line – cell-based, SU-DIPG-XVII, MIPE5.0, CellTiter-Glo, qHTS, dose response (AID 1347060).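 On AC50: cells exposed to compound for 48 hours before viability readout.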 As to conditions: CellTiter-Glo ATP luminescence. Background: ATP-based viability assays read luminescence as a measure of living cells.
Consider `Cc1c(-c2cnccn2)ssc1=S`, for which the AC50 is 10.5 µM (active). For the compound `CC(NCCc1ccc(O)cc1)C(O)c1ccc(O)cc1` (stereo unspecified), the call was inactive. Take `OC[C@@H](O)[C@@H](O)[C@H](O)[C@@H](O)CO`: the outcome was inactive. As for `O=c1ccn([C@@H]2O[C@H](CO)[C@@H](O)[C@H]2O)c(=O)[nH]1`, the result was inactive.

With `N#C[C@@H]1C[C@@H]2C[C@@H]2N1C(=O)[C@@H](N)C12CC3CC(CC(O)(C3)C1)C2`, the outcome was inactive. For the compound `CC(C)(CO)[C@@H](O)C(=O)NCCC(=O)O`, the outcome was inactive. As for `CC(C)C(C)/C=C/C(C)C1CCC2C3=CC=C4CC(O)CCC4(C)C3CCC21C` (stereo unspecified), the result was inactive. Take `C[C@H]1COC2=C1C(=O)C(=O)c1c2ccc2c1CCCC2(C)C`: the AC50 was 20.9 µM (active).

Take `OC(c1cc(C(F)(F)F)nc2c(C(F)(F)F)cccc12)C1CCCCN1` (stereo unspecified): the AC50 is 20.9 µM (active). Regarding `CN1C(C(=O)Nc2ccccn2)=C(O)c2sc(Cl)cc2S1(=O)=O`, the result was inactive.

Consider `COC(=O)/C=C/C(=O)OC`, for which the result was inactive. Turning to `Cc1cc2nc3c(=O)[nH]c(=O)nc-3n(CC(O)C(O)C(O)CO)c2cc1C` (stereo unspecified), the result was inactive. With `CN[C@@H]1[C@H](O[C@H]2[C@H](O[C@@H]3[C@@H](O)[C@H](O)[C@@H](N=C(N)N)[C@H](O)[C@H]3N=C(N)N)O[C@@H](C)[C@]2(O)C=O)O[C@@H](CO)[C@H](O)[C@H]1O`, the result was inactive.

In the case of `CCCCS(=N)(=O)CCC(N)C(=O)O` (stereo unspecified), the compound was classed as inactive. Take `Cc1coc2c1C(=O)C(=O)c1c-2ccc2c1CCCC2(C)C`: the AC50 is 5.9 µM (active). The same measure, in the same setting: for `Nc1nc(F)nc2c1ncn2[C@@H]1O[C@H](COP(=O)(O)O)[C@@H](O)[C@@H]1O` the value was 18.6 µM (active); for `CC[C@@]1(O)C(=O)OCc2c1cc1n(c2=O)Cc2cc3cc(O)ccc3nc2-1`, 0.0166 µM (active).

As to `CC[C@]1(O)CC2CN(CCc3c([nH]c4ccccc34)[C@@](C(=O)OC)(c3cc4c(cc3OC)N(C)[C@H]3[C@@](O)(C(=O)OC)[C@H](OC(C)=O)[C@]5(CC)C=CCN6CC[C@]43[C@@H]65)C2)C1` (stereo partly specified), the AC50 was 0.0209 µM (active). In the case of `COc1ccc2nc3cc(Cl)ccc3c(Nc3cc(CN4CCCC4)c(O)c(CN4CCCC4)c3)c2n1`, the concentration at half-maximal activity (AC50) was 9.34 µM (active). In the case of `CC(=O)NC(CS)C(=O)O` (stereo unspecified), the call was inactive.

In the case of `C[C@]12CCC3c4ccc(O)cc4CCC3C1CCC2=O` (stereo partly specified), the compound was classed as inactive.

The values are drawn from PubChem BioAssay.
